# Values joined by “and” are separate entries in the source; they are usually repeats but may differ in a detail not shown here. Equal entries are not always repeated. Compounds without any hit were thinned out: in the full panel of roughly 79,000, 15% have a hit. Some structures have more than one record in an assay (separate samples or runs), and their calls can disagree. Active and inactive are the calls of the source. Rule as the data show it: active = growth inhibition above about 70%; inactive = the rest.
# Tests used:
# [1] = NCI Yeast Anticancer Drug Screen. Data for the rad52 strain (AID 147);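 also: 0% = growth of vehicle-treated control cultures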; conditions: S. cerevisiae rad52 mutant growth inhibition, stronger effect = higher value
# In short: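 Yeast strain carrying a DNA damage repair alteration was exposed to test compounds. Growth inhibition was measured relative to vehicle-treated controls.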
# [2] = NCI Yeast Anticancer Drug Screen. Data for the wt1 strain (AID 149);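 also: 0% = growth of vehicle-treated wt1 cultures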; conditions: S. cerevisiae wt1 strain (SPY 50644) growth inhibition, stronger effect = higher value
# In short: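 wt1 yeast, compound-treated; % growth inhibition vs vehicle control.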
# [3] = NCI Yeast Anticancer Drug Screen. Data for the rad50EPP+ strain (AID 151);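 also: 0% = growth of vehicle-treated control cultures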; conditions: S. cerevisiae rad50 mutant strain, stronger effect = higher value
# In short: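 Yeast strain carrying rad50 alteration (rad50EPP+) exposed to compounds; growth inhibition measured relative to vehicle-treated controls.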
# [4] = NCI Yeast Anticancer Drug Screen. Data for the rad50 strain (AID 155);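 also: 0% = growth of vehicle-only cultures of the same strain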; conditions: S. cerevisiae rad50 strain growth inhibition, stronger effect = higher value
# In short: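 Genetically altered yeast (DNA repair pathway); compound treatment; growth inhibition vs vehicle ctrl.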
# [5] = NCI Yeast Anticancer Drug Screen. Data for the rad14 strain (AID 159);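 also: 0% = growth of vehicle-treated control cultures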; conditions: S. cerevisiae rad14 strain growth inhibition, stronger effect = higher value
# In short: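 Test compounds were applied to a repair-deficient yeast strain. Its growth was then compared with that of cultures given vehicle alone, and inhibition was expressed relative to those controls.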
# [6] = NCI Yeast Anticancer Drug Screen. Data for the sgs1 mgt1 strain (AID 161);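 also: 0% = growth of cultures given vehicle only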; conditions: S. cerevisiae sgs1 mgt1 strain, stronger effect = higher value
# In short: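 Compounds are added to genetically altered yeast, and growth is compared with cultures given vehicle alone to give percent inhibition.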
# [7] = NCI Yeast Anticancer Drug Screen. Data for the CLN2oe strain (AID 163);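 also: 0% = growth of vehicle-only control cultures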; conditions: S. cerevisiae CLN2oe strain, stronger effect = higher value
# In short: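 Yeast cells carrying a defined cell-cycle control alteration were exposed to test compounds. Growth inhibition was scored against vehicle-treated control cultures.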
# [8] = NCI Yeast Anticancer Drug Screen. Data for the cln2 rad14 strain (AID 165);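 also: 0% = growth equal to vehicle treated cultures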; conditions: S. cerevisiae cln2 rad14 strain, stronger effect = higher value
# In short: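 Yeast carrying cln2 and rad14 alterations (cell cycle control and DNA damage repair) were exposed to compounds. Growth inhibition was measured against vehicle-treated controls.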
# [9] = NCI Yeast Anticancer Drug Screen. Data for the bub3 strain (AID 167); conditions: S. cerevisiae bub3 mutant strain, stronger effect = higher value
# In short: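 Yeast carrying a defined mutation is treated with each compound, and growth is compared with that of vehicle-exposed cells to give inhibition.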
# [10] = NCI Yeast Anticancer Drug Screen. Data for the wt2 strain (AID 169);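 also: 0% = growth of vehicle-treated yeast cultures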; conditions: S. cerevisiae wt2 strain growth inhibition, stronger effect = higher value
# In short: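 Yeast cells were exposed to test compounds, and growth inhibition was measured relative to vehicle-treated controls.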
# [11] = NCI Yeast Anticancer Drug Screen. Data for the mlh1 strain (AID 171);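 also: 0% = growth of vehicle-treated control cultures of the same strain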; conditions: S. cerevisiae mlh1 strain growth inhibition, stronger effect = higher value
# In short: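 Yeast carrying a defined genetic alteration in DNA damage repair or cell cycle control were exposed to test compounds. Growth inhibition was measured relative to vehicle-treated controls.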
# [12] = NCI Yeast Anticancer Drug Screen. Data for the sgs1 strain (AID 173);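 also: 0% = growth of vehicle-only control cultures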; conditions: S. cerevisiae sgs1 mutant, stronger effect = higher value
# In short: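 Yeast mutant strains carrying defined defects in DNA damage repair or cell cycle control were exposed to test compounds. Growth inhibition was scored against vehicle-treated controls.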
# [13] = NCI Yeast Anticancer Drug Screen. Data for the mlh1 rad18 strain (AID 175); conditions: S. cerevisiae mlh1 rad18 strain growth inhibition, stronger effect = higher value
# In short: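 Growth inhibition of the yeast strain was measured after compound exposure and expressed relative to vehicle-treated controls. The strain carries defined defects in DNA damage repair.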
# [14] = NCI Yeast Anticancer Drug Screen. Data for the mgt1 strain (AID 153); conditions: S. cerevisiae mgt1 mutant growth inhibition, stronger effect = higher value
# In short: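 Yeast mgt1 strain (DNA repair/cell-cycle alteration panel) exposed to compounds; growth inhibition measured relative to vehicle-treated controls.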
# [15] = NCI Yeast Anticancer Drug Screen. Data for the mec2-1 strain (AID 157); conditions: S. cerevisiae mec2-1 strain, stronger effect = higher value
# In short: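 mec2-1 yeast strain, carrying an alteration in DNA damage repair or cell cycle control, was exposed to compounds; growth inhibition was measured relative to vehicle-treated controls.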
# [16] = NCI Yeast Anticancer Drug Screen. Data for the rad18 strain (AID 177); conditions: S. cerevisiae rad18 mutant growth inhibition, stronger effect = higher value
# In short: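 Yeast carrying a defined DNA damage repair alteration were exposed to compounds. Growth inhibition was expressed relative to vehicle-treated controls.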
# [17] = at 5.0 µM (retest, dose inferred, filed as 0.5)
# [18] = at 50.0 µM (retest, dose inferred, filed as 5.0)
compound,measurement,setting,value
COc1cccc2c1C(=O)c1c(O)c3c(c(O)c1C2=O)C[C@@](O)(/C(C)=N\O)C[C@@H]3OC1CC(N)C(O)C(C)O1 (stereo partly drawn),growth inhibition,[1]; at 1.2 µM,8% (inactive)
same,growth inhibition,[1]; at 3.7 µM,27% (inactive)
same,growth inhibition,[1]; at 11.0 µM,61% (inactive)
same,growth inhibition,[1]; at 33.0 µM,84% (active)
same,growth inhibition,[1]; at 100.0 µM,90% (active)
same,growth inhibition,[2]; at 1.2 µM,6% (inactive)
same,growth inhibition,[2]; at 3.7 µM,1% (inactive)
same,growth inhibition,[2]; at 11.0 µM,8% (inactive)
same,growth inhibition,[2]; at 33.0 µM,19% (inactive)
same,growth inhibition,[2]; at 100.0 µM,29% (inactive)
same,growth inhibition,[3]; at 1.2 µM,7% (inactive)
same,growth inhibition,[3]; at 3.7 µM,29% (inactive)
same,growth inhibition,[3]; at 11.0 µM,63% (inactive)
same,growth inhibition,[3]; at 33.0 µM,82% (active)
same,growth inhibition,[3]; at 100.0 µM,89% (active)
same,growth inhibition,[4]; at 1.2 µM,13% (inactive)
same,growth inhibition,[4]; at 3.7 µM,52% (inactive)
same,growth inhibition,[4]; [17],22% (inactive)
same,growth inhibition,[4]; at 11.0 µM,79% (active)
same,growth inhibition,[4]; at 33.0 µM,89% (active)
same,growth inhibition,[4]; [18],93% (active)
same,growth inhibition,[4]; at 50.0 µM,91.6% (active)
same,growth inhibition,[4]; at 100.0 µM,93% (active)
same,growth inhibition,[5]; at 1.2 µM,1% (inactive)
same,growth inhibition,[5]; at 3.7 µM,3% (inactive)
same,growth inhibition,[5]; at 11.0 µM,8% (inactive)
same,growth inhibition,[5]; at 33.0 µM,29% (inactive)
same,growth inhibition,[5]; at 100.0 µM,63% (inactive)
same,growth inhibition,[6]; [17],-5% (inactive)
same,growth inhibition,[6]; [18],26% (inactive)
same,growth inhibition,[6]; at 50.0 µM,-9.9% (inactive)
same,growth inhibition,[7]; at 1.2 µM,-1% (inactive)
same,growth inhibition,[7]; at 3.7 µM,2% (inactive)
same,growth inhibition,[7]; at 11.0 µM,8% (inactive)
same,growth inhibition,[7]; at 33.0 µM,13% (inactive)
same,growth inhibition,[7]; at 100.0 µM,44% (inactive)
same,growth inhibition,[8]; [17],3% (inactive)
same,growth inhibition,[8]; [18],18% (inactive)
same,growth inhibition,[8]; at 50.0 µM,26.2% (inactive)
same,growth inhibition,[9]; at 1.2 µM,-2% (inactive)
same,growth inhibition,[9]; at 3.7 µM,0% (inactive)
same,growth inhibition,[9]; [17],35% (inactive)
same,growth inhibition,[9]; at 11.0 µM,5% (inactive)
same,growth inhibition,[9]; at 33.0 µM,25% (inactive)
same,growth inhibition,[9]; [18],18% (inactive)
same,growth inhibition,[9]; at 50.0 µM,-23.6% (inactive)
same,growth inhibition,[9]; at 100.0 µM,47% (inactive)
same,growth inhibition,[10]; at 1.2 µM,0% (inactive)
same,growth inhibition,[10]; at 3.7 µM,1% (inactive)
same,growth inhibition,[10]; at 11.0 µM,12% (inactive)
same,growth inhibition,[10]; at 33.0 µM,25% (inactive)
same,growth inhibition,[10]; at 100.0 µM,37% (inactive)
same,growth inhibition,[11]; at 1.2 µM,1% (inactive)
same,growth inhibition,[11]; at 3.7 µM,-1% (inactive)
same,growth inhibition,[11]; at 11.0 µM,11% (inactive)
same,growth inhibition,[11]; at 33.0 µM,26% (inactive)
same,growth inhibition,[11]; at 100.0 µM,49% (inactive)
same,growth inhibition,[12]; at 1.2 µM,0% (inactive)
same,growth inhibition,[12]; at 3.7 µM,5% (inactive)
same,growth inhibition,[12]; at 11.0 µM,15% (inactive)
same,growth inhibition,[12]; at 33.0 µM,29% (inactive)
same,growth inhibition,[12]; at 100.0 µM,48% (inactive)
same,growth inhibition,[13]; [17],9% (inactive)
same,growth inhibition,[13]; [18],46% (inactive)
same,growth inhibition,[13]; at 50.0 µM,13.8% (inactive)
Oc1cccc2cccnc12,growth inhibition,[1]; at 1.2 µM,20% (inactive)
same,growth inhibition,[1]; at 3.7 µM,91% (active)
same,growth inhibition,[1]; at 11.0 µM,93% (active)
same,growth inhibition,[1]; at 33.0 µM,94% (active)
same,growth inhibition,[1]; at 100.0 µM,96% (active)
same,growth inhibition,[2]; at 1.2 µM,27% (inactive)
same,growth inhibition,[2]; at 3.7 µM,95% (active)
same,growth inhibition,[2]; at 11.0 µM,99% (active)
same,growth inhibition,[2]; at 33.0 µM,99% (active)
same,growth inhibition,[2]; at 100.0 µM,98% (active)
same,growth inhibition,[3]; at 1.2 µM,-11% (inactive)
same,growth inhibition,[3]; at 3.7 µM,93% (active)
same,growth inhibition,[3]; at 11.0 µM,94% (active)
same,growth inhibition,[3]; at 33.0 µM,94% (active)
same,growth inhibition,[3]; at 100.0 µM,95% (active)
same,growth inhibition,[14]; at 1.2 µM,4% (inactive)
same,growth inhibition,[14]; at 3.7 µM,91% (active)
same,growth inhibition,[14]; at 11.0 µM,96% (active)
same,growth inhibition,[14]; at 33.0 µM,98% (active)
same,growth inhibition,[14]; at 100.0 µM,97% (active)
same,growth inhibition,[4]; at 1.2 µM,18% (inactive)
same,growth inhibition,[4]; at 3.7 µM,85% (active)
same,growth inhibition,[4]; [17],78% (active) and 97% (active) and 96% (active)
same,growth inhibition,[4]; at 11.0 µM,97% (active)
same,growth inhibition,[4]; at 33.0 µM,97% (active)
same,growth inhibition,[4]; [18],99% (active)
same,growth inhibition,[4]; at 50.0 µM,99.1% (active) [middle of 4 runs]
same,growth inhibition,[4]; at 100.0 µM,96% (active)
same,growth inhibition,[15]; at 1.2 µM,6% (inactive)
same,growth inhibition,[15]; at 3.7 µM,85% (active)
same,growth inhibition,[15]; at 11.0 µM,97% (active)
same,growth inhibition,[15]; at 33.0 µM,99% (active)
same,growth inhibition,[15]; [18],99% (active) and 100% (active)
same,growth inhibition,[15]; at 50.0 µM,99.1% (active) [middle of 4 runs]
same,growth inhibition,[15]; at 100.0 µM,98% (active)
same,growth inhibition,[5]; at 1.2 µM,22% (inactive)
same,growth inhibition,[5]; at 3.7 µM,85% (active)
same,growth inhibition,[5]; at 11.0 µM,98% (active)
same,growth inhibition,[5]; at 33.0 µM,98% (active)
same,growth inhibition,[5]; at 100.0 µM,98% (active)
same,growth inhibition,[6]; [18],-41% (inactive) and 100% (active) and 99% (active)
same,growth inhibition,[6]; at 50.0 µM,95.5% (active) [middle of 5 runs]
same,growth inhibition,[7]; at 1.2 µM,-19% (inactive)
same,growth inhibition,[7]; at 3.7 µM,86% (active)
same,growth inhibition,[7]; at 11.0 µM,84% (active)
same,growth inhibition,[7]; at 33.0 µM,94% (active)
same,growth inhibition,[7]; at 100.0 µM,92% (active)
same,growth inhibition,[8]; at 50.0 µM,95.5% (active) [middle of 5 runs]
same,growth inhibition,[9]; at 1.2 µM,-2% (inactive)
same,growth inhibition,[9]; at 3.7 µM,63% (inactive)
same,growth inhibition,[9]; at 11.0 µM,97% (active)
same,growth inhibition,[9]; at 33.0 µM,98% (active)
same,growth inhibition,[9]; [18],-8% (inactive) and 100% (active) and 99% (active)
same,growth inhibition,[9]; at 50.0 µM,98.7% (active) [middle of 5 runs]
same,growth inhibition,[9]; at 100.0 µM,98% (active)
same,growth inhibition,[10]; at 1.2 µM,17% (inactive)
same,growth inhibition,[10]; at 3.7 µM,84% (active)
same,growth inhibition,[10]; at 11.0 µM,90% (active)
same,growth inhibition,[10]; at 33.0 µM,95% (active)
same,growth inhibition,[10]; at 100.0 µM,98% (active)
same,growth inhibition,[11]; at 1.2 µM,1% (inactive)
same,growth inhibition,[11]; at 3.7 µM,74% (active)
same,growth inhibition,[11]; at 11.0 µM,97% (active)
same,growth inhibition,[11]; at 33.0 µM,98% (active)
same,growth inhibition,[11]; at 100.0 µM,98% (active)
same,growth inhibition,[12]; at 1.2 µM,47% (inactive)
same,growth inhibition,[12]; at 3.7 µM,94% (active)
same,growth inhibition,[12]; at 11.0 µM,97% (active)
same,growth inhibition,[12]; at 33.0 µM,98% (active)
same,growth inhibition,[12]; at 100.0 µM,97% (active)
same,growth inhibition,[13]; [17],75% (active) [middle of 5 runs]
same,growth inhibition,[13]; [18],99% (active) and 96% (active)
same,growth inhibition,[13]; at 50.0 µM,98.2% (active) [middle of 4 runs]
same,growth inhibition,[16]; at 1.2 µM,30% (inactive)
same,growth inhibition,[16]; at 3.7 µM,95% (active)
same,growth inhibition,[16]; at 11.0 µM,97% (active)
same,growth inhibition,[16]; at 33.0 µM,97% (active)
same,growth inhibition,[16]; at 100.0 µM,97% (active)
